Vaccinia Venus – inhibitors of vaccinia virus (Venus reporter) | Vaccinia virus Venus reporter expression, fluorescence | Potency, µM (series often up to 36.5 µM), for the others: top-dose activity change, negative = inhibition, actives largely listed as inhibitors | 330,000 tested, 0.46% active; calls by dose curve; tested in A549 cells; further: potency means the concentration at half of the fitted maximal effect; on the % scale 0 is the no-effect control and ±100 the full control effect; nearly all actives have a fitted effect of over 30% in size
Cycloheximide cs – affects cycloheximide protein synthesis inhibition readout, counter-screen. cell reporter, cycloheximide protein synthesis inhibition counterscreen. max response, %. 300,000 tested, 12% active. AID 2314; in the data active means max response mostly above about 13%, no sharp cut-off; inactive means mostly below about 14%; further: read at 38.3 µM for the half of the compounds with a filed dose; 0% is about no effect
MARV entry inh – inhibitors of Marburg virus binding or cell entry; 300,000 tested, 1.8% active; Potency, µM (doses to about 37.8 µM), for inactives: at the top dose activity change, negative = inhibition, hits mostly inhibitors; Marburg virus pseudotyped entry inhibition, cell reporter; AID 540276; calls by dose curve; tested in HEK293 cells; further: potency means the concentration at half of the fitted maximal effect; on the % scale 0 is the no-effect control and ±100 the full control effect
VACV mCherry inh – vaccinia inhibition (mCherry reporter); Vaccinia virus mCherry reporter infection, fluorescence; Potency, µM (doses to about 36.5 µM), for inactives: top-dose activity change, negative = inhibition, most hits filed as inhibitors; 310,000 tested, 0.63% active; AID 720579; calls by dose curve; tested in A549 cells; further: potency means the concentration at half of the fitted maximal effect; on the % scale 0 is the no-effect control and ±100 the full control effect; nearly all actives have a fitted effect of over 35% in size
Lassa entry inh – inhibitors of Lassa virus binding or cell entry. 300,000 tested, 1.2% active. AID 540256. Potency, µM (series often up to 37.9 µM), without a hit: top-dose activity change, negative = inhibition, hits mostly inhibitors. Lassa virus pseudotype entry inhibition, cell reporter; calls by dose curve; tested in HEK293 cells; further: potency means the concentration at half of the fitted maximal effect; on the % scale 0 is the no-effect control and ±100 the full control effect; nearly all actives have a fitted effect of over 50% in size
Shiga inhibitor – inhibitors of Shiga toxin in Vero cells; Vero cells, Shiga toxin protein synthesis inhibition reporter; inhibition, % at 38.7 µM; 290,000 tested, 9.2% active; in the data active means inhibition mostly above about 28%, no sharp cut-off; inactive means mostly below about 43%; further: 0% is about no effect
An asterisk follows results filed as active; i = inactive; ? = inconclusive; nt = no result shown; + = active, no number; ! = repeats disagree; [ ] = another dose, or the depositor's remark. Shown is part of a subset that was picked to be rich in hits.

SMILES | Vaccinia Venus | Cycloheximide cs | MARV entry inh | VACV mCherry inh | Lassa entry inh | Shiga inhibitor
Cc1cc(NCc2ccccn2)ccc1Br | -6% | 34* | ? | -9% | -9% | 74*
Cc1nnc(SCC(=O)N2CCCC(N3CCN(c4ccc(F)cc4)CC3)C2)o1 (centres undefined) | -1% | -1 | 29% | -7% | 5% | 7
COc1cc(/C=N\NC(=O)c2ccc(C)nc2)ccc1OC(=O)c1ccc2c(c1)OCO2 | nt | 15 | nt | nt | nt | 11
COC(=O)c1ccc(OCC(=O)c2ccccc2OC)cc1 | nt | 22* | 6% | nt | 4% | 54
CCc1ccc(CCC(=O)Nc2ccc(Cl)cc2)o1 | nt | 18* | nt | nt | nt | 24
Cc1cc(C)cc(N2C(=O)NC(=O)/C(=C\c3cccn3-c3ccccc3)C2=O)c1 | 14µM* | 14* | ? | ? | ? | -4
O=C(Nc1ccc(F)cc1)c1ccc2c(=O)n3c(nc2c1)CCCCC3 | -8% | 24* | nt | -7% | 4%[46.1 µM] | 52*
CCc1ccccc1Nc1nc2ccccc2c2nncn12 | 3% | nt | 3%[46.1 µM] | -8% | 27%[46.1 µM] | nt
CSC1=NSC2=NC(=O)/C(=C/c3coc4ccc(O)cc4c3=O)C(=N)N12 | 27% | -2 | 1% | -4% | 14% | -29
O=c1c2[nH]c3cccc(Cl)c3c2ncn1CC1CCCO1 (centres undefined) | -20% | 23* | ? | i | ? | 49*
CCOC(=O)CC1(NC(=O)c2cc(COc3ccc(F)c(F)c3)on2)CCCCC1 | nt | 1 | nt | nt | nt | -5
CCN(C/C=C/C#CC(C)(C)C)Cc1cccc(OCc2cc(-c3ccsc3)cs2)c1 | nt | 26 | nt | nt | nt | 30*
CCc1nnc(NS(=O)(=O)c2ccc(N/C=C/C(=O)c3ccc(C)cc3)cc2)s1 | 4% | 39* | 3% | -6% | -1% | 93*
O=C(NCc1ccccc1)c1nn(-c2ccccc2)nc1CO | -18% | nt | ? | -13% | ? | nt
COc1cc(OC)cc(C(=O)Nc2ccc3nc4n(c(=O)c3c2)CCCC4)c1 | nt | 27* | nt | nt | nt | 70*
O=C(N/N=C/c1ccco1)c1ccc2nc[nH]c2c1 | 1% | 1 | 2%[46.1 µM] | -2% | 22% | 10
CN1CCCC1CCNC1C2CC3CC(C2)CC1C3 (centres undefined) | -13% | 2 | 13µM* | -21% | -50%[14.3 µM] | -12
COc1ccc(-c2csc(NC(=O)CC(C)C)n2)cc1 | -19% | 48* | ? | -11% | 13µM* | 84*
N#Cc1ccc(COn2nnc3ccccc32)cc1 | -1% | 31* | 11%[46.1 µM] | -23% | 9% | 33
c1ccc(-n2ncc3c(NCCCN4CCOCC4)ncnc32)cc1 | nt | 34* | ? | nt | ? | 148*
CCN(CC)S(=O)(=O)c1ccc2oc(SCc3ccc(F)cc3)nc2c1 | ? | 12* | ? | nt | 11µM* | 6
Cc1nc2ccccc2c(=O)n1/N=C/c1ccccc1O | 2% | 37* | ? | -18% | ? | 88*
CN(C)c1ccc(CNC(=O)CCCN2C(=O)c3cccnc3Oc3ccc(Cl)cc32)cc1 | -3% | nt | nt | -10% | -13%[46.1 µM] | nt
CC(C)(C)c1ccc(OCCC(=O)Nc2cccc(S(=O)(=O)NC3=NCCCCC3)c2)cc1 | -21% | nt | ? | -21% | 10µM* | nt
Cc1c(C(=O)Nc2nc(-c3ccc(F)cc3)ns2)oc2ccc(Cl)cc12 | 2% | nt | 11%[46.1 µM] | 4% | 28%[46.1 µM] | nt
SMILES | Vaccinia Venus | Cycloheximide cs | MARV entry inh | VACV mCherry inh | Lassa entry inh | Shiga inhibitor
O=C(O)c1csc(-c2ccccc2)n1 | -11% | 0 | nt | -15% | nt | -5
COc1cccc(-c2cn3nc(C)c(C)nc3n2)c1 | -15% | 41* | ? | -1% | ? | 167*
Cc1ccc(CNC(=O)CCc2c(C)c3ccc(O)c(C)c3oc2=O)cc1 | 8% | nt | -2%[46.1 µM] | 6% | -15%[46.1 µM] | nt
Cc1cccc2c(=O)[nH]c3c(-c4nc(-c5ccc(Cl)cc5)cs4)c(O)cn3c12 | -9% | nt | nt | -11% | nt | nt
Cc1cc(C(=O)CSc2nc(N)cc(N)n2)c(C)n1CC1CCCO1 (centres undefined) | 5% | nt | 4%[46.1 µM] | i | 9%[46.1 µM] | nt
CC(=O)c1cccc(OCc2cc(C(=O)N(C)CCC3CCOCC3)no2)c1 | nt | 42* | nt | nt | nt | 68*
COc1ccccc1NC(=O)CCc1nc(-c2ccccc2F)no1 | -10% | 16* | -10% | i | 16% | 40
Cc1cc(-c2nnc(CCC(=O)N3CCN(Cc4cccc(F)c4)CC3)o2)c(C)o1 | -14% | 19* | 20%[46.1 µM] | -12% | ? | 42*
N=C1/C(=C/c2cccs2)C(=O)N=C2SN=C(SCc3ccccc3)N12 | nt | 26* | -3% | nt | -1% | 37*
O=C(Nc1ccc(N2CCN(C(=O)c3ccco3)CC2)cc1)c1ccc(Br)cc1 | nt | -1 | nt | nt | nt | -2
O=C(Cc1ccccc1)c1ccc2c(c1)OCCO2 | 0% | 43* | ? | i | -3%[46.1 µM] | 87*
COc1ccc(-n2nc(C(=O)NCC(=O)NC3CCCCCC3)c3ccccc3c2=O)cc1OC | -9% | -2 | -5%[46.1 µM] | -3% | -5% | 1
CCOC(=O)C1CCN(C(=S)NC(=O)c2cccs2)CC1 | -1% | 29* | 6%[46.1 µM] | 10% | nt | 47
CCOc1cc(N2CCOCC2)c(OCC)cc1NCC(=O)N1CCN(Cc2ccccc2)CC1 | -11% | 7 | ? | ? | ? | -15
CN(Cc1ccccc1)C(=O)c1ccc(CSc2nc3cccnc3n2Cc2ccccc2F)cc1 | -7% | nt | nt | -15% | -18%[46.1 µM] | nt
ClC(Cl)(Cl)c1nc(N/N=C/c2ccncc2)c2ccccc2n1 | -7% | 9 | ? | -12% | 12%[46.1 µM] | -6
CC(=O)Nc1ccc2c(c1)OCO2 | -10% | 9 | -19%[46.1 µM] | i | -11%[46.1 µM] | 17
COC(=O)c1cc(NC(=O)c2ccc(F)cc2)cc(C(=O)OC)c1 | 7% | 12 | -9%[46.1 µM] | i | -9% | 24
COc1ccc(/C=C2\N=C(c3ccccc3)N(c3ccc(C(=O)O)cc3)C2=O)cc1OC | -14% | -2 | ? | -6% | -6% | -3
CC(=O)c1ccc2c(c1)Nc1ccccc1S2 | -11% | 11 | 2% | -23% | 9% | 24
COC(=O)c1ccc(CSc2nnc(N)s2)cc1 | -12% | 21* | ? | nt | 11% | 73
O=C(O)c1cccc(-c2ccc(/C=N/Nc3nn[nH]n3)o2)c1 | -13% | 10 | 7%[46.1 µM] | -9% | 12% | 10
COC(=O)c1cc(OC)c(OC)cc1NC(=O)Nc1ccc(OC)cc1 | -26% | -4 | ? | nt | 6% | -8
C(=N\Nc1nc2ccccc2[nH]1)/c1ccccn1 | nt | -6 | nt | nt | nt | -12
COc1ccc(CCn2c(=O)c3cccnc3n(CC(=O)Nc3c(C)cc(C)cc3C)c2=O)cc1OC | -3% | nt | -3%[46.1 µM] | -16% | nt | nt

Screening results deposited in PubChem BioAssay by National Center for Advancing Translational Sciences (NCATS).
